# Measurements taken from PubChem BioAssay (NCATS).
# Several values for one entry are separate records, joined by “and”; a condition that tells them apart may be missing. Equal values may be shown once. A number with no mark means an inactive call. Activity calls are given as the source filed them. The call rests on the fitted dose curve.
# Experiment: qHTS drug screen for cell cycle checkpoint inhibitors in PARPi-resistant BRCA-mutant ovarian cancer cell lines. (AID 1963452)
# Details: PEO1/OlaR viability, CellTiter-Glo luminescence, 96 h
# In short: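 PEO1, PEO4 and PEO1/OlaR ovarian cancer cells, 600 per well, exposed 96 h at 37C to a dilution series. Viability read by CellTiter-Glo luminescence, normalized to DMSO and empty wells; activity summarized as Z-AUC.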
# Potency means the concentration at half of the fitted maximal effect.
row,SMILES,Potency
1,COc1cc(C(=O)NC2CCN(C)CC2)c(F)cc1Nc1ncc2c(n1)N(C1CCCC1)CC(F)(F)C(=O)N2C,245 nM (active)
2,CC(C)c1cc(CNc2nc(Nc3cc(C4CC4)[nH]n3)cc(N3CCN(C)CC3)n2)on1,549 nM (active)
3,Cc1cc(Nc2cc(N3CCN(C)CC3)nc(/C=C/c3ccccc3)n2)n[nH]1,490 nM (active)
4,COc1cc2ncnc(Nc3ccc(F)c(Cl)c3)c2cc1NC(=O)/C=C/CN1CCCCC1,6920 nM (active)

# Same assay, conditions: PEO1/OlaR viability, CellTiter-Glo luminescence, 96 h; active compounds read low
row,SMILES,Z-AUC
1,Cn1cncc1C(N)(c1ccc(Cl)cc1)c1ccc2c(c1)c(-c1cccc(Cl)c1)cc(=O)n2C (configuration not stated),-1.06
2,Cc1ccc(-c2ccc3ncc4c(c3n2)n(C2CCN(C(=O)[C@H](C)O)CC2)c(=O)n4C)cn1,-1.81
3,COC(=O)N(C)c1c(N)nc(-c2nn(Cc3ccccc3F)c3ncccc23)nc1N,0.294
4,Cc1c(F)cc(C(=O)NC2CC2)cc1-c1c(F)cn2c(C(C)(C)C)nnc2c1F,0.645
5,CC[C@H](NC(=O)[C@H](CS(=O)(=O)CC1CC1)N[C@@H](c1ccc(F)cc1)C(F)(F)F)C(=O)C(=O)NC1CC1,0.263
6,C[C@H]1Oc2cc(cnc2N)-c2c(nn(C)c2C#N)CN(C)C(=O)c2ccc(F)cc21,0.784 and 2.21
7,Cc1[nH]nc(C(F)(F)F)c1Cc1sc2c(c1C(=O)N1C[C@](C)(O)CO1)c(=O)n(C)c(=O)n2C(C)C,0.988
8,CNC(=O)c1cc(Oc2ccc3nc(N[C@@H]4CCCC[C@H]4O)sc3c2)ccn1,-0.222
